KB-3-1 tox: qHTS assay for MDR1-selective chemotherapeutics: Primary screen using the parental adenocarcinoma cell KB-3-1; AID 1347075, 2019; KB-3-1 viability, CellTiter-Glo ATP luminescence, 72 h; 400,000 tested, 1.4% active; Potency, µM (doses to about 46.1 µM), actives largely listed as cytotoxic; further: on the % scale 0 is the no-effect control and ±100 the full control effect; nearly all actives have a fitted effect of over 60% in size
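Multi-concentration cytotoxicity screen in KB-3-1 cells grown in DMEM lacking phenol red with 10% FBS. After 72 h at 37 °C with compound, ATP-dependent luminescence was recorded.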
SW480 rerep: A quantitative high throughput screen for small molecules that induce DNA re-replication in SW480 colon adenocarcinoma cells. SW480 DNA re-replication, Hoechst DNA content imaging, 48 h. Potency, µM (doses to about 46.1 µM), for inactives: at the highest dose re-replication activation, usual class: activators. 340,000 tested, 1.8% active. AID 624297, 2012; further: % of control where 0% means no effect; nearly all actives have a fitted effect of over 55% in size
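First, 250 cells per well were seeded. Next, compound or vehicle (23 nL) was pinned in, plates sat 48 hr at 37 C. Finally Hoechst was added for 40 min before fluorescence scanning.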
MCF10A rereplic: A quantitative high throughput screen for small molecules that induce DNA re-replication in MCF 10a normal breast cells; MCF 10A DNA re-replication, Hoechst nuclear intensity, 48 h; Potency, µM (series often up to 46.1 µM), without a hit: at the highest dose activity, positive = re-replication, hits mostly activators; AID 624296, 2012; 350,000 tested, 2.9% active; further: % of control where 0% means no effect; nearly all actives have a fitted effect of over 50% in size
KB-V1 MDR tox: qHTS assay for MDR1-selective chemotherapeutics: Primary screen using the drug-selected MDR subline cells KB-V1; Potency, µM (top dose mostly 46.1 µM), most hits filed as cytotoxic; AID 1347076, 2019; KB-V1 MDR cells viability, CellTiter-Glo, 72 h; 400,000 tested, 3.4% active; further: on the % scale 0 is the no-effect control and ±100 the full control effect; nearly all actives have a fitted effect of over 60% in size
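Readout: CellTiter-Glo luminescence, 10 min after addition. Cells: KB-V1 MDR subline, 72 h at 37 degrees C with compound. Analysis: corrected, normalized data fitted to concentration-effect curves.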
TSG101-PTAP inh: qHTS Assay for Iinhibitors of HIV-1 Budding by Blocking the Interaction of PTAP/TSG101 | Tumor susceptibility gene 101 protein (Homo sapiens), Q99816 | Fluorescence polarization, FITC-PTAP peptide / Tsg101 binding | Potency, µM (doses to about 115 µM), for inactives: top-dose activity change, negative = inhibition, usual class: inhibitors | 340,000 tested, under 10 active | AID 493005, 2010; active means well fitted inhibition curve with a large enough effect in the main read-out, with a control signal flat, not every such curve was filed as active; inconclusive means small, poorly fitted or top-dose-only effect, or effect the other way, or a change in a side signal; inactive means no such curve, though single readings can be large or run the other way; further: % of control where 0% means no effect
Target sequence (Q99816 whole entry, looked up): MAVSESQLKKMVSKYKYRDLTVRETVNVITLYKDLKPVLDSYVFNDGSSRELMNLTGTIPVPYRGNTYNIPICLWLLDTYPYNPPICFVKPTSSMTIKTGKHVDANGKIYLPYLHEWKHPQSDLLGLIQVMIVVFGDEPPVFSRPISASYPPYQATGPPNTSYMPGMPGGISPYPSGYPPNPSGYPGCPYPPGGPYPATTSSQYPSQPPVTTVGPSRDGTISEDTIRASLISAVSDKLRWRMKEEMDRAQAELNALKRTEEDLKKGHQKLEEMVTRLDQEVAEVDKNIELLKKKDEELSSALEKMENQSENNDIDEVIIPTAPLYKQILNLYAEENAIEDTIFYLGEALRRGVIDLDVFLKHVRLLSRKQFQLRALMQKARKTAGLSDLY
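Tsg101 binding domain (10 uM final) was mixed with compound and a FITC-labeled PTAP peptide (50 nM final) in HEPES pH 7.5 buffer with NaCl, Tween 20, EDTA and TCEP; fluorescence polarization was read after 20 min at r.t.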
RGS4 inhibitor: Inhibitors of Regulator of G Protein Signaling (RGS) 4: qHTS | Regulator of G-protein signaling 4 (Homo sapiens), P49798 | Transcreener GDP fluorescence polarization, RGS4-accelerated GTP hydrolysis | Potency, µM (doses to about 114 µM), for inactives: top-dose activity change, negative = inhibition, hits mostly inhibitors | 390,000 tested, 0.039% active | AID 504845, 2011; further: on the % scale 0 is the no-effect control and ±100 the full control effect; nearly all actives have a fitted effect of over 75% in size
Target sequence (P49798 whole entry, looked up): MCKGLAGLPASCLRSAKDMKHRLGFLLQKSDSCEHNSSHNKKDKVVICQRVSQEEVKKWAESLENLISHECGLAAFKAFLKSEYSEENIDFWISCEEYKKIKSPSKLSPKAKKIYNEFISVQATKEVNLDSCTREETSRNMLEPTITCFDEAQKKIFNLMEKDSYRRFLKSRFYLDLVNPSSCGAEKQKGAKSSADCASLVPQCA
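MLSMR compounds (23 nl, pin-transferred) preincubated 10 min at room temperature with a 500nM (2x) first reagent, then RGS4 at 900nM (2x) plus Transcreener GDP mix added; fluorescence polarization (620/688 nm) read before and after 90 min at 30 °C.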
Active calls of the source: *; i = inactive; ? = inconclusive; · = no result shown; [ ] = remark or other dose. Rows were chosen to be rich in hits. Some 6.6% of all compounds tested hit in one or more screens of this group. Unless noted, the call rests on the fitted dose curve; in most records, active means well fitted curve in the direction sought with a large enough effect; inconclusive means small, poorly fitted or top-dose-only effect, or another doubt; inactive means no such curve, though single readings can be large; an effect the other way counts as inactive or inconclusive. Potency means the concentration at half of the fitted maximal effect.

SMILES | KB-3-1 tox | SW480 rerep | MCF10A rereplic | KB-V1 MDR tox | TSG101-PTAP inh | RGS4 inhibitor
Cc1cc(NC(=O)C2CCCN(S(=O)(=O)c3cn(C)cn3)C2)ccc1Br (stereo not given) | · | · | · | · | · | 0%
CC(=O)c1c(N2CCOCC2)nc2ccc(Cl)cc2c1-c1ccccc1 | i | -11% | 15µM* | i | -2% | 1%
CC(C)c1ccc(Nc2nc(Nc3ccc(Cl)cc3)nc(N3CCOCC3)n2)cc1 | ? | · | · | ? | · | 9%
COc1cc(CNCc2ccccn2)ccc1OCc1cccc(Cl)c1 | i | ? | 13µM* | i | -4% | 6%
O=C(c1ccc(S(=O)(=O)c2cccc(Cl)c2)c([N+](=O)[O-])c1)N1CCN(Cc2ccccc2)CC1 | ? | ? | 21µM* | ? | -2% | 0%
Cc1ccc(NC(=O)/C=C/c2ccc3c(c2)OCO3)nc1 | 7.3µM* | · | ? | i | -11% | -15%
COc1ccc(C)cc1NC(=O)c1cc2c(=O)n(Cc3cccnc3)ccc2nc1C | i | · | · | i | · | 1%
COc1ccccc1C1C=C(c2ccccc2)Nc2nnnn21 (stereo not given) | 13µM* | ? | 7.3µM* | 8.2µM* | -10% | 17%
O=C(COc1ccc(-c2nnco2)cc1)NCc1ccccc1Cl | i | -12% | 5% | i | -1% | -2%
CCOC(=O)c1cccc2c1-c1ccccc1/C2=N/O | i | 2% | 12% | i | -7% | -4%
CN1CCN(C(=O)c2ccccc2N(Cc2ccccc2)S(=O)(=O)c2ccccc2)CC1 | i | 10% | 13% | i | -2% | 16%
Cc1[nH]c2c(ccc3cccnc32)c1C | i | -25% | 4% | i | -5% | 5%
Cc1ccc(S(=O)(=O)N2CCOCC2)cc1NS(=O)(=O)c1ccc(F)c(F)c1 | i | 3% | -3% | i | -3% | 8%
CCc1ccc(NC(=O)CSc2nnc(-c3n[nH]c4ccccc34)n2-c2ccccc2)cc1 | i | 2% | ? | i | -3% | -19%
COC(C(=O)C(O)C(C)O)C1Cc2cc3cc(OC4CC(OC5CC(O)C(O)C(C)O5)C(O)C(C)O4)c(C)c(O)c3c(O)c2C(=O)C1OC1CC(OC2CC(OC3CC(C)(O)C(O)C(C)O3)C(O)C(C)O2)C(O)C(C)O1 (stereo not given) | 0.0052µM* | -23% | ? | i | · | ·
CCCCNc1c(-c2ccc(OC)c(SC3CCCCC3)c2)nc2ccc(C)cn12 | ? | 105% | 7.3µM* | ? | -7% | 27%
Cc1cc(NC(=O)NCc2ccc3c(c2)CCN3C(=O)c2ccccc2)ccc1Br | · | · | · | · | · | -47%
Cc1ccccc1-c1noc(-c2ccc(N3CCC(C)CC3)c([N+](=O)[O-])c2)n1 | i | · | · | i | · | -7%
COc1cc(-c2cc(NC(C)=O)c3ncc(-c4ccc(F)cc4)n3c2)cc(OC)c1OC | i | · | · | 16µM* | · | ·
COC(=O)C1CC1[C@H](NC(=O)c1cccnc1)c1ccccc1 (stereo not given in full) | · | · | · | · | · | 3%
COc1ccc(N2C(=O)CC(NNC(=O)c3cc(C)oc3C)C2=O)cc1 (stereo not given) | i | 6% | 2.6µM* | i | -3% | 8%
CSc1ccc(C2C(C#N)=C(N)Oc3cc4c(cc32)OCO4)cc1 (stereo not given) | i | ? | ? | 4.6µM* | -2% | -1%
CC(=O)c1c(C)[nH]c(C(=O)COc2cc(C)cc(C)c2)c1C | i | 1% | 21% | 2.6µM* | -2% | 10%
CC(C)(C)c1ccc(S(=O)(=O)c2cnc(SCC(=O)Nc3ccc4c(c3)OCCO4)[nH]c2=O)cc1 | · | · | · | · | · | 7%
COc1cc(O)c(C(CC(=O)N2CCC(Cc3ccccc3)CC2)c2ccc(OC)c(OC)c2)c(OC)c1 (stereo not given) | i | · | · | ? | · | ·
SMILES | KB-3-1 tox | SW480 rerep | MCF10A rereplic | KB-V1 MDR tox | TSG101-PTAP inh | RGS4 inhibitor
Cn1ncc2c(O/N=C(\N)c3ccc(C(C)(C)C)cc3)ncnc21 | ? | 9.2µM* | 18µM* | 13µM* | -3% | -10%
O=C(N/N=C/c1ccc([N+](=O)[O-])s1)c1ccccc1 | ? | -1% | 1% | i | -4% | -14%
Cc1csc(NC(=O)/C=C/c2ccc3c(c2)OCO3)n1 | ? | 1% | 18µM* | ? | 0% | -29%
O=C(Nc1ccon1)C(Sc1ccccc1)c1ccccc1 (stereo not given) | i | 3% | -1% | i | -7% | -3%
O=C1NC2=C(CCc3ccccc32)C(c2ccc(Br)cc2)N1 (stereo not given) | i | 13% | ? | 21µM* | -2% | -10%
O=C(c1ccc(-c2ccccc2)cc1)c1ccccc1C(=O)N1CCOCC1 | i | -20% | 7% | 21µM* | -7% | -26%
N=C1C(c2nc3ccccc3[nH]2)=C(O)CN1c1ccccc1 | 23µM* | ? | ? | ? | -3% | -16%
CCc1ccccc1NC(=O)Cn1nc2c3cc(F)ccc3n(Cc3cccc(C)c3)cc-2c1=O | i | · | · | i | · | 11%
COc1ccc2c(c1)CCc1c(C(=O)Nc3c(C)nn(Cc4ccc(C)cc4)c3C)noc1-2 | ? | · | · | i | · | -18%
CC1CCCCN1S(=O)(=O)c1ccc(C(=O)Nc2ccccc2-c2nc3ccccc3[nH]2)cc1 (stereo not given) | ? | -3% | 0% | 23µM* | -5% | 16%
COc1ccc(S(=O)(=O)N(Cc2nc(-c3cccc(C)c3)no2)C2CCCCC2)cc1 | · | · | · | · | · | -3%
CC(C)c1nc2sc3c(SCC(=O)NCc4ccco4)ncnc3c2c2c1CCC2 | i | 2% | 15µM* | i | -3% | ?
Cc1ccc(-n2nnnc2-c2cccc(C)c2)cc1 | ? | 1% | -2% | ? | 0% | -42%
COC(=O)c1ccc(NC(=O)CSc2ccc(-c3sc(-c4ccccc4)nc3C)nn2)cc1 | · | · | · | · | · | 10%
Cc1cccc(C)c1NC(=O)c1c(C)nn(-c2ccccc2)c1Cl | i | -2% | 5% | 15µM* | -1% | 0%
O=C(COc1ccc(Br)cc1)N1CCN(S(=O)(=O)/C=C/c2ccccc2)CC1 | i | ? | 6% | ? | 0% | 3%
Cc1cccc(CN2C(=O)/C(=C\c3ccc(C(=O)NCCN4CCOCC4)cc3)Sc3ccccc32)c1 | i | 23µM* | ? | ? | -5% | 25%[11.4 µM]
Cc1ccc(C)c(NC(=O)COC(=O)c2cccc3c2C(=O)c2ccccc2C3=O)c1 | ? | 13µM* | 1% | 15µM* | -4% | -20%
